Compound activity deposited in PubChem BioAssay by several laboratories.
CYP2C9 act – human CYP2C9 activators, primary screen, biochemical, luminescence; recombinant CYP2C9, luciferin-H conversion; hits give high values; factor 1 = untreated enzyme, 0 = blocked; hit rate 1.4% among 96,000; activation factor at 5 µM; Cytochrome P450 2C9 (Homo sapiens), P11712;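 active = activation factor of 2 or more for CYP2C9 at a 5 µM dose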;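 note: 0 = sulfaphenazole-blocked wells and 1 = vehicle-only wells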
CYP2C9 inh – blockers of cytochrome P450 2C9 activity – biochemical, luminescence, ADME assay, primary screen. P11712. CYP2C9 Supersomes, luciferin-H conversion. inhibition, % at 5 µM. hit rate 20% among 96,000;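 active = blocking of liver enzyme CYP2C9 beyond about 50% at 5 µM, limit read from the data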
PostGolgi yeast – phenotypic screen on post-Golgi transport, primary screen | inhibition, % at 10 µM | post-Golgi transport phenotypic cell assay | hit rate 0.9% among 98,000;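 note: yeast cells grown in 1536-well plates; yeast grown about 18 h at 30C before absorbance read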
PostGolgi ctrl – growth inhibition of yeast control strain, primary screen, counter-screen for post-Golgi transport modulator project | efflux-deficient yeast background strain, growth absorbance A615, 16 h | AID 738, 2007 | hit rate 5% among 98,000 | inhibition, % at 10 µM
CYP2C19 inhib – blockers of cytochrome P450 2C19 activity – biochemical, luminescence, ADME assay, primary screen | P33261 | CYP2C19 Supersomes, luciferin-H EGE luminescence, 30 min | inhibition, % at 5 µM | hit rate 21% among 96,000;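 active = CYP2C19 inhibition above a set limit at 5 µM in the primary screen, cut at about 50% in these data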;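 note: plate controls were negative control wells for no effect and 2.5 mM tranylcypromine positive control for full effect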
Target sequence (P33261 whole entry, looked up): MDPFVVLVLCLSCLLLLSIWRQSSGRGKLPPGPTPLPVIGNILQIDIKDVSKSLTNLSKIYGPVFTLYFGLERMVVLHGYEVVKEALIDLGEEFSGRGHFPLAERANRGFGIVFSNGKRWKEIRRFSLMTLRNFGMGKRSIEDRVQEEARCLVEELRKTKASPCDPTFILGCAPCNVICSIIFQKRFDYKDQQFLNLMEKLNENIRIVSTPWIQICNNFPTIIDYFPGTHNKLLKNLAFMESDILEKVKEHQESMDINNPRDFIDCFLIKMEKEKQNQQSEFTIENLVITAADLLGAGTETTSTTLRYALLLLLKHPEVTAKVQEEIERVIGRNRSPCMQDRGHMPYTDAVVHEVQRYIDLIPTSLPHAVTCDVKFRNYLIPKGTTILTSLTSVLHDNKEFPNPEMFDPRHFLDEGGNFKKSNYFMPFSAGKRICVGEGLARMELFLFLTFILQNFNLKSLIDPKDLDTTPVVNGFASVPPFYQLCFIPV
CYP2C19 activ – human CYP2C19 activators, primary screen, biochemical, luminescence; Cytochrome P450 2C19 (Homo sapiens), P33261; recombinant CYP2C19, luciferin-H EGE luminescence; hits give high values; 0 = fully inhibited enzyme, 1 = untreated enzyme; activation factor at 5 µM; 96,000 tested, under 10 active;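 active = activation factor of at least 2 at 5 µM in the primary screen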;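 note: 0 = wells with 2.5 mM tranylcypromine and 1 = vehicle-only wells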
An asterisk follows results filed as active. An excerpt weighted towards active compounds, which were near 32% of everything screened. Cut-off read from the data, not from the text of the source, unless noted: active = inhibition above about 30%; inactive = the rest.

CC(=O)c1c(C)nn(CC(O)Cn2c3c(c4cc(C)ccc42)CCCC3=O)c1C (stereo not given) was read as CYP2C9 act 0.3, CYP2C9 inh 67*, PostGolgi yeast 4, PostGolgi ctrl 8, CYP2C19 inhib 54* and CYP2C19 activ 0.5.
For N#Cc1cc2c(nc1SCC(O)CS(=O)(=O)Cc1ccccc1)CCCC2 (stereo not given) the results were CYP2C9 act 0.4, CYP2C9 inh 58*, PostGolgi yeast 3, PostGolgi ctrl 5, CYP2C19 inhib 22 and CYP2C19 activ 0.8.
O=C(Cc1c(C(=O)O)[nH]c2ccccc12)Nc1ccc2c(c1)OCO2 was read as CYP2C9 act 0.8, CYP2C9 inh 24, PostGolgi yeast 0, PostGolgi ctrl 3, CYP2C19 inhib 3 and CYP2C19 activ 1.
`CCOCCCNS(=O)(=O)c1ccc2c(c1)OCCO2` gave CYP2C9 act 1.5, CYP2C9 inh -49, PostGolgi yeast 6, PostGolgi ctrl 3, CYP2C19 inhib 29 and CYP2C19 activ 0.7.
`CCOC(=O)c1c(C)n(-c2ccc(OC)cc2)c2c(C/C(C)=N/O)c(Br)c(OC)c(O)c12` gave CYP2C9 act 0.9, CYP2C9 inh 8, PostGolgi yeast -1, PostGolgi ctrl -3, CYP2C19 inhib 9 and CYP2C19 activ 0.9.
`CCNc1nc(Oc2ccccc2)nc(OC(C)C(=O)OCC)n1` (stereo not given) gave PostGolgi yeast 2 and PostGolgi ctrl 0.
Screening CCOC(=O)c1sc2nc(SCC#N)n(CCCN3CCCC3=O)c(=O)c2c1C returned CYP2C9 act 0.2, CYP2C9 inh 79*, PostGolgi yeast 4, PostGolgi ctrl 11, CYP2C19 inhib 55* and CYP2C19 activ 0.4.
`c1coc(-c2nnc3sc(C4CCCCC4)nn23)c1` gave CYP2C9 act 1, CYP2C9 inh 4, PostGolgi yeast 2, PostGolgi ctrl 6, CYP2C19 inhib 5 and CYP2C19 activ 1.
Screening O=C(Cc1cccs1)Nc1cccc(C(=O)Nc2ccco2)c1 returned CYP2C9 act 0.2, CYP2C9 inh 78*, PostGolgi yeast -5, PostGolgi ctrl 15, CYP2C19 inhib 51* and CYP2C19 activ 0.5.
COc1ccc(-c2ncncc2-c2csc(C)n2)c(O)c1 was read as CYP2C9 act 0.5, CYP2C9 inh 49, PostGolgi yeast -1, PostGolgi ctrl 4, CYP2C19 inhib 89* and CYP2C19 activ 0.1.
Screening O=C(O)C1(c2cccc(Cl)c2)CCC1 returned CYP2C9 act 0.9, CYP2C9 inh 8, PostGolgi yeast 6, PostGolgi ctrl 9, CYP2C19 inhib -1 and CYP2C19 activ 1.
`CCCNC(=O)NC1C(NC(=O)NCCC)N(C)C(=O)N1C` (stereo not given) gave CYP2C9 act 1, CYP2C9 inh 1, PostGolgi yeast 7, PostGolgi ctrl -6, CYP2C19 inhib 9 and CYP2C19 activ 0.9.
Screening O=S(=O)(c1ccccc1Cl)N1CCCC1c1nc(-c2ccccc2Cl)no1 (stereo not given) returned CYP2C9 act 0.9, CYP2C9 inh 13, PostGolgi yeast -6, PostGolgi ctrl 12, CYP2C19 inhib 58* and CYP2C19 activ 0.4.
CCOc1ncccc1C(=O)N1CCN(Cc2ccc3c(c2)OCO3)CC1 was read as CYP2C9 act 0.5, CYP2C9 inh 55*, PostGolgi yeast 0, PostGolgi ctrl 5, CYP2C19 inhib 82* and CYP2C19 activ 0.2.
`COc1ccc(C2(CN(C(C)=O)C(C)=O)CCCC2)cc1OC` gave CYP2C9 act 0.7, CYP2C9 inh 31, PostGolgi yeast 1, PostGolgi ctrl 39*, CYP2C19 inhib 52* and CYP2C19 activ 0.5.
`COCCCNC(=O)c1ccc(Cn2c(=O)c3ccccc3n(Cc3ccccc3C#N)c2=O)cc1` gave CYP2C9 act 0.4, CYP2C9 inh 59*, PostGolgi yeast 5, PostGolgi ctrl 2, CYP2C19 inhib 52* and CYP2C19 activ 0.5.
Screening Cc1onc(-c2ccccc2Cl)c1C(=O)N1CCc2ccccc21 returned CYP2C9 act 0.7, CYP2C9 inh 34, PostGolgi yeast -2, PostGolgi ctrl 34*, CYP2C19 inhib 69* and CYP2C19 activ 0.3.
Screening Cc1cc(C)c2c(N)c(S(=O)c3ccc(C(C)(C)C)cc3)sc2n1 (stereo not given) returned CYP2C9 act 0.5, CYP2C9 inh 47, PostGolgi yeast -2, PostGolgi ctrl 13, CYP2C19 inhib 61* and CYP2C19 activ 0.4.
`CCc1nnc(NC(=O)[C@@H](NC(=O)c2cccc(S(=O)(=O)N3CCOCC3)c2)C(C)C)s1` gave CYP2C9 act 0.9, CYP2C9 inh 8, PostGolgi yeast -2, PostGolgi ctrl -4, CYP2C19 inhib 10 and CYP2C19 activ 0.9.
O=C(CS(=O)(=O)c1cn(Cc2cccc(F)c2)c2ccccc12)N1CCOCC1 was read as CYP2C9 act 0.9, CYP2C9 inh 13, PostGolgi yeast -11, PostGolgi ctrl 3, CYP2C19 inhib 34 and CYP2C19 activ 0.7.
For COc1ccccc1-c1cc(C(=O)Nc2cc(C)on2)no1 the results were CYP2C9 act 1.9, CYP2C9 inh -92, PostGolgi yeast -2, PostGolgi ctrl -1, CYP2C19 inhib 1 and CYP2C19 activ 1.
For COc1ccc(C2CC(c3ccccc3)n3nnnc3N2)cc1 (stereo not given) the results were CYP2C9 act 0.1, CYP2C9 inh 87*, PostGolgi yeast -3, PostGolgi ctrl -1, CYP2C19 inhib 98* and CYP2C19 activ 0.
`COc1ccccc1NC(=O)Cc1csc(NC(=S)Nc2ccccc2)n1` gave CYP2C9 act 0.3, CYP2C9 inh 66*, PostGolgi yeast -2, PostGolgi ctrl 19, CYP2C19 inhib 8 and CYP2C19 activ 0.9.
O=c1cc(CN2CCN(c3ccccc3F)CC2)c2cc3c(cc2o1)CCCC3 was read as CYP2C9 act 0.8, CYP2C9 inh 19, PostGolgi yeast -1, PostGolgi ctrl 8, CYP2C19 inhib 16 and CYP2C19 activ 0.8.
For Cc1cccc(C)c1N1CCN(S(=O)(=O)c2ccc(F)cc2)CC1 the results were CYP2C9 act 0.1, CYP2C9 inh 93*, PostGolgi yeast -1, PostGolgi ctrl 21, CYP2C19 inhib 97* and CYP2C19 activ 0.
Cc1cc(C(=O)CN2C(=O)NC(c3ccccc3)(c3ccccc3)C2=O)c(C)n1Cc1ccccc1 was read as CYP2C9 act 0.3, CYP2C9 inh 70*, PostGolgi yeast 8, PostGolgi ctrl 14, CYP2C19 inhib 29 and CYP2C19 activ 0.7.
